These results are taken from PubChem BioAssay (NCATS).

Assay [1] is described as follows: Drug repurposing screens with cells derived from glioblastoma tumor samples (AID 1345199). Further: nearly all actives have a fitted effect of over 40% in size. As to conditions: GBM patient neurospheres viability, ATP luminescence, 48 h. The essentials: (§1)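 Four patient lines of CD133+ GBM neurospheres were screened at several concentrations; hits were retested in those lines plus three slower-growing GBM lines, using 48-hour treatment and ATP-based viability.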

The next assay has as its system astro (control astrocytes). The assay is described as above. As to conditions: viability, ATP luminescence, 48 h; series mostly up to 45.9 µM. An outline of the steps:
as §1

Where [2] appears, read: at 20 µM (top of the series), tumour line C.
The mark [3] stands for this setting: at 21.2 µM (top of the series), tumour line B.
[4] abbreviates: at 21.2 µM (top of the series), tumour line D.
Setting [5] is: at 45.9 µM (top of the series), tumour line B.
Setting [6] is: at 45.9 µM (top of the series), tumour line D.
Setting [7] is: at 46 µM (top of the series), tumour line A.
The mark [8] stands for this setting: at 46.1 µM (top of the series), tumour line C.

“And” between values parts separate entries of the source, which are not always exact repeats. Equal entries are not always repeated. Results filed as inconclusive are left out. A structure can be active in one record and inactive in another. Values without a mark were called inactive. The source made the active and inactive calls. The call rests on the fitted dose curve; in most records, active means well fitted inhibition curve with a large enough effect; inconclusive means small, poorly fitted or top-dose-only effect; inactive means flat fitted curve, though single readings scatter. Where a SMILES comes first, the peptide text is derived from it. Bridges are numbered along the chain shown (N, C = ends). [ ]: non-standard residue; d: D form. The star is where a group is joined. X1 = CC[C@@H](C)[C@@H](N)C1=N[C@H](C(=O)*)CS1; d(aIle) = CC[C@H](C)[C@@H](N)C(=O)O; dOrn = NCCC[C@@H](N)C(=O)O
On the % scale 0 is the no-effect control and ±100 the full control effect; potency means the concentration at half of the fitted maximal effect.

`CC[C@@H](C)[C@@H](N)C1=N[C@H](C(=O)N[C@@H](CC(C)C)C(=O)N[C@@H](CCC(=O)O)C(=O)N[C@@H](C(=O)N[C@@H]2CCCCNC(=O)[C@@H](CC(N)=O)NC(=O)[C@@H](CC(=O)O)NC(=O)[C@@H](Cc3cnc[nH]3)NC(=O)[C@@H](Cc3ccccc3)NC(=O)[C@@H]([C@H](C)CC)NC(=O)[C@@H](CCCN)NC2=O)[C@@H](C)CC)CS1` (X1-LE[d(aIle)][dK][dOrn][dI][dF][dH][dD][dN]; lactam 4-C): the activity, negative = cell killing in assay [1] (setting [2]) was 4.06%; in assay [1] (setting [3]), -2.34%; in assay [1] (setting [4]), -0.888%; in assay [1] (at 21.3 µM (top of the series), tumour line A), -20.3%; in assay [1] (setting [5]) it was -12.2%; in assay [1] (setting [6]), -10.9%. The activity, negative = cell killing is -25% in assay [1] (setting [7]) and 23.1% in assay [1] (setting [8]). Further, in the assay on astro, the Potency result is “inactive”.

With `NCC[C@H](O)C(=O)N[C@@H]1C[C@H](N)[C@@H](O[C@H]2O[C@H](CN)CC[C@H]2N)[C@H](O)[C@H]1O[C@H]1O[C@H](CO)[C@@H](O)[C@H](N)[C@H]1O`, the activity, negative = cell killing in assay [1] (setting [5]) was -11.6%; in assay [1] (setting [6]), -8.34%; in assay [1] (setting [7]), -19.6%; in assay [1] (setting [8]), -19.9%. Also, the Potency result in the assay with astro was “inactive”.

With `Cc1cc(C(=O)NCCc2ccc(S(=O)(=O)NC(=O)NN3CCCCCC3)cc2)no1`, the activity, negative = cell killing is -15.9% in assay [1] (setting [5]), -13.6% in assay [1] (setting [6]), -31.1% in assay [1] (setting [7]) and -10.9% in assay [1] (setting [8]).

As to `CC(=O)OCC1=C(C(=O)O)N2C(=O)[C@@H](NC(=O)Cc3ccccc3)[C@H]2SC1`, the activity, negative = cell killing is -6.43% in assay [1] (setting [5]), -15.2% in assay [1] (setting [6]), -28.6% in assay [1] (setting [7]) and -24% in assay [1] (setting [8]).

With `O=C(CCCN1CCC(C(=O)c2ccc(F)cc2)CC1)c1ccc(F)cc1`, the results for the activity, negative = cell killing in assay [1] (setting [5]) and in assay [1] (setting [8]) were -22% and -4.95%, respectively. The Potency in assay [1] (tumour line A) was 8.91 µM (active).

`CCCCC[C@H](O)/C=C/[C@H]1[C@H](O)CC(=O)[C@@H]1CCCCCCC(=O)O`: the activity, negative = cell killing in assay [1] (setting [2]) is 1.46%; in assay [1] (setting [3]) it was -10.6%; in assay [1] (setting [4]), -20.2%. In assay [1] (tumour line A), the Potency was 11.2 µM (active).

Regarding `CCCC(CCC)C(=O)OC1C[C@H]2CC[C@@H](C1)[N+]2(C)C` (stereo partly specified), the activity, negative = cell killing in assay [1] (setting [5]) is -8.76% and -2.82%; in assay [1] (setting [6]) it was -23.5% and -24.1%; in assay [1] (setting [8]), -20.2%. In addition, the Potency in assay [1] (tumour line A) was 17.8 µM (active).

Take `CCCCC(CC)CCC(CC(C)C)OS(=O)(=O)O` (stereo unspecified): the activity, negative = cell killing is -14.6% and -5.66% in assay [1] (setting [5]); -13.9% and 2.49% in assay [1] (setting [6]); -21.7% and -3.22% in assay [1] (setting [7]); -16.9% and 4.88% in assay [1] (setting [8]).

For `CN1CCc2c(c3ccccc3n2Cc2ccccc2)C1`, the activity, negative = cell killing in assay [1] (setting [2]) is -5.19%; in assay [1] (setting [3]), -12.3%; in assay [1] (setting [4]), -14.4%. Besides, the Potency in assay [1] (tumour line A) was 5.62 µM (active). Moreover, the Potency result in the assay with astro is “inactive”.

Take `CCCC(=O)O`: the activity, negative = cell killing in assay [1] (setting [5]) is -1.41%; in assay [1] (setting [6]), -13.2%; in assay [1] (setting [7]) it was -10.6%; in assay [1] (setting [8]), -26.8%.

Consider `O=C1c2ccccc2CN2C(=O)c3ccccc3CN12`, for which the activity, negative = cell killing in assay [1] (setting [5]) was -20.4%; in assay [1] (setting [6]), -5.7%; in assay [1] (setting [7]) it was -23.1%; in assay [1] (setting [8]) it was -20%.

Take `C#C[C@]1(O)CC[C@@H]2[C@H]3CCC4=CC(=O)CC[C@H]4[C@H]3C(=C)C[C@@]21CC`: the activity, negative = cell killing was 2.86% in assay [1] (setting [5]) and -28.7% in assay [1] (setting [6]). Besides, the Potency in assay [1] (tumour line A) is 22.4 µM (active).

With `NCC(O)CC(=O)O` (stereo unspecified), the activity, negative = cell killing is -5.1% in assay [1] (setting [5]), -3.38% in assay [1] (setting [6]), -5.53% in assay [1] (setting [7]) and 12.2% in assay [1] (setting [8]).

Regarding `O=C(CO)[C@@H](O)[C@H](O)[C@@H](O)C(=O)O`, the activity, negative = cell killing in assay [1] (setting [5]) was -4.69%; in assay [1] (setting [6]) it was -4.84%; in assay [1] (setting [7]) it was -22.3%; in assay [1] (setting [8]), -9.16%.

On to `C=Cc1c(C)c2cc3nc(cc4[nH]c(cc5nc(cc1[nH]2)C(C)=C5CCC(=O)OC)c(CCC(=O)O)c4C)[C@@]1(C)C3=CC=C(C(=O)OC)[C@H]1C(=O)OC`, for which the activity, negative = cell killing was -5.62% in assay [1] (setting [5]), -3.48% in assay [1] (setting [6]), -5.65% in assay [1] (setting [7]) and -20.1% in assay [1] (setting [8]). Also, the Potency entry in the assay with astro was “inactive”.

In the case of `COc1ccc(C(=O)CCC(=O)O)c2ccccc12`, the activity, negative = cell killing in assay [1] (setting [5]) is 0.841%; in assay [1] (setting [6]) it was 1.24%; in assay [1] (setting [7]), -50.8%; in assay [1] (setting [8]) it was -26.3%. Besides, in the assay on astro, the Potency entry is “inactive”.

Regarding `NC(=O)OC[C@@H]1[C@H](NC(=O)/C(=N\OCC(=O)O)c2csc(N)n2)C(=O)N1S(=O)(=O)O`, the activity, negative = cell killing was 5.57% in assay [1] (setting [5]), 5.27% in assay [1] (setting [6]), -4.61% in assay [1] (setting [7]) and -1.35% in assay [1] (setting [8]). Moreover, the Potency entry in the assay with astro is “inactive”.

As to `C[C@@](Cc1ccc(O)c(O)c1)(NN)C(=O)O`, the activity, negative = cell killing in assay [1] (setting [5]) was -16.8%; in assay [1] (setting [6]) it was -8.91%; in assay [1] (setting [7]), -39.3%; in assay [1] (setting [8]) it was -14.3%. Moreover, in the assay with astro, the Potency entry was “inactive”.

Regarding `COc1ccc2c(=O)c(C)c(-c3ccccc3)oc2c1CN(C)C`, the values for the activity, negative = cell killing in assay [1] (setting [5]), in assay [1] (setting [6]) and in assay [1] (setting [8]) were -11.5%, -20.7% and -17.7%, respectively. Moreover, the Potency in assay [1] (tumour line A) was 20 µM (active). Besides, in the assay on astro, the Potency entry is “inactive”.

Turning to `CC[C@H]1OC(=O)C[C@@H](O)[C@H](C)[C@@H](O[C@@H]2O[C@H](C)[C@@H](O[C@H]3C[C@@](C)(O)[C@@H](O)[C@H](C)O3)[C@H](N(C)C)[C@H]2O)[C@@H](CC=O)C[C@@H](C)C(=O)/C=C/C(C)=C/[C@@H]1CO[C@@H]1O[C@H](C)[C@@H](O)[C@@H](OC)[C@H]1OC`, the activity, negative = cell killing in assay [1] (setting [5]) was -18.4% and -8.3%; in assay [1] (setting [6]), -0.155% and -17.6%; in assay [1] (setting [7]) it was -15.7%; in assay [1] (setting [8]), -3.5% and -16.4%. Moreover, in the assay on astro, the Potency result was “inactive”.
